# Rows were chosen to be rich in hits. Some 8.1% of all compounds tested hit in one or more screens of this group.
# ClpP mod – qHTS Assay for Activators of ClpP. Potency, µM (titrated, usually from 57.5 µM), without a hit: at the top dose activity change, negative = active. ATP-dependent Clp protease proteolytic subunit (Bacillus subtilis (strain 168)), P80244. 340,000 tested, 1.9% active. purified B. subtilis ClpP, FRET peptide cleavage, 20 min; active = well fitted falling curve with a large enough effect; inconclusive = small, poorly fitted or top-dose-only effect; inactive = no such curve, though single readings can be large or run the other way; also: the source files actives as falling curves though it sought activators and does not explain the sign; nearly all actives have a fitted effect of over 65% in size
# Target sequence (P80244 whole entry, looked up): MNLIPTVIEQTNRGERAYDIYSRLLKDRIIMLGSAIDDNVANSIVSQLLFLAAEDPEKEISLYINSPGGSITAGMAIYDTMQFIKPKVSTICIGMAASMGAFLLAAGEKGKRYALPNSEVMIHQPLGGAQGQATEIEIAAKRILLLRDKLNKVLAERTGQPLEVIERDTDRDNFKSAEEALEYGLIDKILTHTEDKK
#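 Buffer: 100 mM Tris/HCl pH8, 100 mM KCl, 0.05% low protease BSA, 2.5% glycerol, 0.01% Tween-20. ClpP 10 microg/mL final; 20 min RT; delta FRET normalized to ADEP and DMSO controls.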
# Sfp PPTase inh – blocks B. subtilis Sfp PPTase activity; Biochemical Sfp PPTase activity, qHTS; Potency, µM, for inactives: largest response in the series, negative = inhibition, usual class: inhibitors; 310,000 tested, 3.5% active; AID 1490;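 also: the enzyme is Sfp with the accession as filed and its product quenches rhodamine fluorescence; 0% = enzyme reaction without inhibitor and -100% = no enzyme wells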
#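 Step 1, compound plus 15 nM Sfp-PPTase, 15 min, room temperature. Step 2, add rhodamine-CoA (5 uM) and BHQ-2-YbbR (12.5 uM). Step 3, read 525/598 nm fluorescence at 0 and 30 min.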
# RORgamma inh – blocks mouse ROR gamma transcriptional activity. Potency, µM (series often up to 53.6 µM), without a hit: at the top dose activity change, negative = inhibition, actives largely listed as inhibitors. Drosophila S2 Gal4-RORgamma UAS-luciferase reporter, 20 h. 310,000 tested, 5.4% active. P51450; also: % is scaled to controls: 0 for no effect and ±100 for the full control effect; nearly all actives have a fitted effect of over 60% in size
# Target sequence (P51450 whole entry, looked up, the tested form may be a part): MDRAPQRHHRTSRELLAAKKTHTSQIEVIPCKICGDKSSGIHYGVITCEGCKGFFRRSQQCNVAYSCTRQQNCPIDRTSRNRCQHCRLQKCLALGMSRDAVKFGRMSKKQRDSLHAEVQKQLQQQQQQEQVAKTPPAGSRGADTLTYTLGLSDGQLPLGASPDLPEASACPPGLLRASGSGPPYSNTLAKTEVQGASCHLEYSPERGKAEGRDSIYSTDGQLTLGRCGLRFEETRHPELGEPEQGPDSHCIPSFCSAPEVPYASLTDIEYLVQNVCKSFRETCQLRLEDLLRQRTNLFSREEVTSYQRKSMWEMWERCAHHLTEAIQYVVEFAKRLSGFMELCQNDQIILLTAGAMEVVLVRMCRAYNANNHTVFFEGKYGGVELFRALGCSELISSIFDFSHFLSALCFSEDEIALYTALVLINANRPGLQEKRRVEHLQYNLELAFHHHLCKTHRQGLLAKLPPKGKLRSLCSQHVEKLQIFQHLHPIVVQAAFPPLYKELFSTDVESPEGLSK
#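 Luciferase reporter read in Schneider cells carrying Gal4-RORγ (mouse) and UAS-Photinus luciferase; cells given compound 1 h before 700 uM copper sulfate induction, then incubated 20 h at ambient temperature.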
# Epigenetic derep – regulators of epigenetic silencing causing reporter derepression in mouse cells. murine LDR cells, GFP reporter derepression, 30 h. Potency, µM (top dose mostly 53.9 µM), without a hit: at the highest dose GFP activation, usual class: activators. 280,000 tested, 0.2% active. AID 1865; also: % of control where 0% means no effect; nearly all actives have a fitted effect of over 60% in size
#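 Derepression of a silenced CMV-GFP reporter in murine LDR cells is scored by enumerating GFP-positive cells with a laser-scanning microplate cytometer after 30 hours of treatment at 37 C.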
# PINK1 modulator – modulators of PINK1 expression; Potency, µM (top dose mostly 76.6 µM), for the others: at the top dose activation (PINK1 increase), most hits filed as activators; AID 624263; 410,000 tested, 0.2% active; PINK1 immunofluorescence, high-content cytometry, 24 h; active = well fitted activation curve with a large enough effect; inconclusive = small, poorly fitted or top-dose-only effect; cell line not stated here; also: % of control where 0% means no effect; nearly all actives have a fitted effect of over 65% in size
#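 PINK1 protein level read as immunofluorescence by microplate cytometer in a fixed, stained stable cell line after 24 h exposure to five compound concentrations, with CCCP as control.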
# VP16 counter – inhibits Gal4-VP16 luciferase reporter, ROR gamma counter-screen; 310,000 tested, 3.5% active; Drosophila S2 Gal4-VP16 UAS-luciferase, luminescence, 20 h; Potency, µM (titrated, usually from 53.6 µM), inactives show top-dose activity, negative = inhibition, actives largely listed as inhibitors;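 also: Gal4-VP16 expression switched on by copper sulfate through the metallothionein promoter; % is scaled to controls: 0 for no effect and ±100 for the full control effect; nearly all actives have a fitted effect of over 50% in size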
# Active calls of the source: *; ? = inconclusive; . = not tested or not shown; ! = not confirmed by another sample; [ ] = dose if it differs, or a comment. Unless noted, calls follow the shape of the dose curve; as a rule, active = well fitted curve in the direction sought with a large enough effect; inconclusive = small, poorly fitted or top-dose-only effect, or another doubt; inactive = no such curve, though single readings can be large; an effect the other way counts as inactive or inconclusive. Potency is read from the fitted curve at half-maximal effect.
SMILES,ClpP mod,Sfp PPTase inh,RORgamma inh,Epigenetic derep,PINK1 modulator,VP16 counter
Cc1ccccc1C(=O)NC(=S)Nc1ccccc1C(F)(F)F,-2%,-6%,0.79µM*,6%,-2%,?
CCc1ccc(S(=O)(=O)/N=C2\C=CC(=O)c3ccccc32)cc1,.,-28%,?,4%,.,?
CCN(CC)[C@@H](C)CN1c2ccccc2Sc2ccccc21,.,11%,0%[2.98 µM],0%[16.9 µM],.,-2%[17 µM]
CCn1ncc(Cl)c1C(=O)Nc1cc(Cl)ccc1Cl,-3%,-20%,-21%,0%,2%[38.3 µM],4%
CN(C)C(=S)c1ccc(N(C)C)cc1,1%,16µM*,-37%,-5%,1%,10%
COc1ccc(NC(=O)CCS(=O)(=O)c2cc3c4c(c2)CCN4C(=O)CC3)cc1OC,-2%,.,.,-3%,0%,.
CCn1cc(C(=O)O)c(=O)c2cnc(N3CCN(C(=S)NC(=O)c4ccc(Br)cc4)CC3)nc21,-7%,22%,0.56µM*,-1%,1%,-10%
CCCS(=O)(=O)c1c(S(=O)(=O)CCC)c2c(C)cccn2c1C(=O)OC,-9%,79µM*,13%,0%,.,-2%
C/C(=N\NC(=O)c1cc(Cl)ccc1O)c1ccc(Br)s1,-3%,11%,6.3µM*,-1%,0%,2.5µM*
CC1=C(C(=O)O)N2C(=O)C(NC(=O)c3ccn(C)n3)C2SC1 (centres undefined),0%,22µM*,-4%,0%,0%,-4%
O=C(NNC(=S)NC(=O)c1ccccc1[N+](=O)[O-])c1ccccc1,0%,16%,15%,1%,3%,7%
Cc1nc2cc(NC(=O)[C@@H]3C[C@@H](Sc4ccccn4)CN3Cc3cccc(F)c3)ccc2s1,.,.,.,.,0%,.
O=C(C[n+]1cccc(Br)c1)c1ccc(Br)cc1,1%,.,.,.,.,.
COc1ccccc1CNS(=O)(=O)c1cnc(N)nc1,-2%,.,.,1%,0%,.
O=C1C=CC(=O)N1CCNc1ncc(C(F)(F)F)cc1Cl,.,7.1µM*,5µM*,?,-1%,6.3µM*
CCN1C=C(C(=O)OC)C(c2cccc(OC)c2OC)C(C(=O)OC)=C1,32µM*,-24%,8%,-2%,0%,8%
Cc1cc(=O)oc2cc(OC(C)C(=O)Nc3ccc(C(N)=O)cc3)ccc12 (centres undefined),4%,.,.,.,1%,.
Cc1ccc(OCC(=O)NNc2c3ccccc3nc3ccccc23)cc1,-5%,?,10µM*,-1%,-1%,13µM*
Cn1c(=O)c2c(nc(CO)n2C)n(C)c1=O,.,13%,6%,3%,-1%,1%
CN(C)S(=O)(=O)c1ccc2c(c1)N(CC(=O)Nc1ccc(OC(F)(F)F)cc1)C(=O)CS2,-1%,.,.,-3%,3%,.
CN1/C(=C\C=N\NC(=O)c2ccccc2Br)C(C)(C)c2ccccc21,-2%,2%,0.79µM*,-3%,1%,1.3µM*
COc1cc(C2C=C(C34CC5CC(CC(C5)C3)C4)NC(=S)N2)cc(OC)c1OC (centres undefined),-1%,13%,1µM*,-2%,12%,0.79µM*
Cc1ccc2onc(CC(=O)Nc3cc(F)ccc3F)c2c1,-3%,.,.,0%,0%,.
O=C1c2ccccc2C(=O)c2c1cccc2N1CCCC1,-4%,-19%,11µM*,1%,2%,?
COc1ccc(NC(=S)Nc2ccccc2F)c(OC)c1,1%,-23%,11µM*,-1%,-1%,-15%
SMILES,ClpP mod,Sfp PPTase inh,RORgamma inh,Epigenetic derep,PINK1 modulator,VP16 counter
CC(C)c1ccc(NC(=S)NN2CCOCC2)cc1,1%,26%,8.9µM*,-1%,1%,?
Cc1cccc2c3c(ccc12)C1=C(C(=O)C3=O)[C@@H](C)CO1,.,-7%,-1%,.,.,-11%
CCOC(=O)c1sc(C)c2c1NC1(CCCCC1)NC2=O,32µM*,12%,-24%,-1%,11%[38.3 µM],-16%
Fc1cccc(COc2ccccc2C(=S)N2CCCC2)c1,1%,11%,11µM*,-5%,1%,3%
CCC1CCCCN1C(=S)NC(=O)c1cccs1 (centres undefined),.,4%,0.71µM*,-1%,1%,1.1µM*
CN(C)CCSc1nc(-c2ccccc2)nc2c1CCCC2,16µM*,7%,2%,3%,2%,-4%
Cc1ccc2cccnc2c1NC(=S)NC(=O)c1ccccc1,2%,18µM*,1.3µM*,?,-4%[38.3 µM],3.5µM*
CCOc1cc(N2CCOCC2)c(OCC)cc1NC(=O)COc1ncnc2ccccc12,-1%,2%,2%,-6%,1%[38.3 µM],12%
O=C(NN1C(=O)/C(=C/C=C/c2ccco2)SC1=S)c1ccncc1,.,7.9µM*,5%,-1%,-1%,-2%
O=C(/C=C\c1ccc(-c2ccccc2)o1)c1ccccc1,-28%,11µM*,13%,0%,13%,-26%
Cc1cccc(/C=N/NC(=O)c2cccc([N+](=O)[O-])c2)n1,.,-18%,-15%,6%,2%,2%
CCCCCCCCCCCCCCCCn1cc[n+](Cc2ccccc2)c1C,.,13µM*,?,.,.,7.1µM*
Cc1ccc(C(=O)N/N=C/c2c(O)ccc3ccccc23)cn1,3%,9%,5µM*,.,6%,7.1µM*
Cc1cccc(N(CC(=O)NCCSCc2ccccc2)S(=O)(=O)c2ccccc2)c1C,-8%,.,.,-1%,-1%,.
O=C(SCc1c(O)c2ccccc2oc1=O)c1ccccc1,0%,.,.,.,1%,.
Cc1ccnc(SCc2cc(=O)c(OC(=O)c3ccc(Cl)c([N+](=O)[O-])c3)co2)n1,0%,-32%,10µM*,0%,13%,11µM*
Nn1c(CSc2nc3ccccc3o2)nnc1CSc1nc2ccccc2o1,0%,2%,-39%,0%,-1%,8%
CN(C)CCCN1c2ccccc2Sc2ccccc21,-3%,-16%,20%,0%,1%,-2%

# Compound activity (PubChem BioAssay)
